Results filed as inconclusive are left out. Where a call stands in place of a potency, no number is given. The source made the active and inactive calls. Calls come from the whole dose curve; as a rule, active = well fitted cell-killing curve with a large enough effect; inconclusive = small, poorly fitted or top-dose-only effect; inactive = flat fitted curve, though single readings scatter.
Test: Quantitative highthroughput screen to assess conditional lethalithy of P12 Ichikawa cells grown in RPMI1640 with dialyzed fetal bovine serum (RPMI+ds) (AID 1963880); note: nearly all actives have a fitted effect of over 35% in size
Settings: ATP luminescence, 48 h; Potency: P12-Ichikawa viability; series mostly up to 45.8 µM
Description: Assay Provider: Jason Cantor Ph.D.
Department of Biochemistry
University of Wisconsin-Madison, Madison, WI, USA
Chemical screening studies have identified drug sensitivities across hundreds of cancer cell lines but most putative therapeutics fail to translate. Discovery and development of drug candidates in models that more accurately reflect nutrient levels in human blood is a major challenge. Here we performed high-throughput screens in conventional versus Human Plasma-Like Medium (HPLM) to identify compounds that were "missed" when screening using the artificial culture condition. Sets of conditional anticancer compounds spanned phases of clinical development and included non-oncology drugs were assessed. […] We also traced conditional phenotypes for several chemotherapeutics to availability of HPLM-specific metabolites and confirmed others for compounds whose reported targets are encoded by nonessential genes. Our findings establish generalizable strategies for exploiting conditional lethality in HPLM to reveal therapeutic candidates and mechanisms of action in cancer cells.
Described herein are the results of each viability screens against three cell lines: NOMO1 (an acute myeloid leukemia cell line); P12-Ichikawa (a T-cell acute lymphoblastic leukemia); and SEM (a B-cell ALL). Each assay was screened using 3 different cell culture media: homemade human plasma-Like medium with 10% dialyzed fetal bovine serum (HPLM+ds); RPMI1640 with 10% untreated FBS and 5mM glucose (RPMI+s); and RPMI1640 with 10% dialyzed fetal bovine serum and 5 mM glucose (RPMI+ds).
PROTOCOL TABLE (as described by Inglese J, Shamu CE and Guy RK. 2007)
SEQUENCE No. (e.g., 1, 2, 3, etc.); […] (e.g., Cells, Incubation, Reagent, etc.); VALUE and DESCRIPTION.
1; Cells; 5 uL; white, solid bottom 1536-well Greiner assay plate.
2; Compounds; 23 nL; Kalypsis pin tool (Wako USA) equipped with a 1536-well pin head to transfer to the assay plates.
3; Incubation; 48 hours; 37C incubation.
4; Reagent; 3 uL; CellTiter Glo (Promega).
5; Incubation; 5 min, room temperature
6; Detection; Luminescence, Viewlux PerkinElmer.
NOTES (numbers refer to Sequence numbers above)
1. Briefly, 5 ul of cell reagent was dispensed using a Multidrop Combi Dispenser. The NOMO1 and SEM cells were plated at 500 cells/well and the P12-Ichikawa line at 1000 cells/well.
2. After seeding the cells, 23 nL of MIPE 4.1 library compounds (in DMSO) were added to each plate using a Kalypsys 1536 Pintool dispenser. Bortezomib at final concentration of […] and DMSO were added to each plate as positive and negative controls respectively. For each screen, MIPE 4.1 compounds were added over an eleven-point concentration range […] in 3-fold dilutions.
3. Each plate was covered with a stainless steel gasketed lid to prevent evaporation and incubated for 48 hour at 37C, 95% relative humidity, and 5% CO2.
4-5. Three microliter CellTilter-GloTM luminescent substrate mix (Promega) reagent was added to the assay plate and incubated at room temperature for 5 min.
6. The luminescence signal was measured using a ViewLux (PerkinElmer) multiplate reader with a 2 second exposure time per plate. Data for each compound were normalized as percent viability such that measurements for DMSO and the empty well controls in each plate were defined as 100% and 0%, respectively.
Potency is the fitted concentration of half-maximal effect.

| SMILES | Potency |
| --- | --- |
| C[C@@]1(c2cc(-c3cncnc3)c(F)cc2F)CCSC(N)=N1 | 16.6 µM (active) |
| COc1cc2nc(N3CCN(C(=O)C4COc5ccccc5O4)CC3)nc(N)c2cc1OC (stereo not given) | inactive |
| CC(=O)O[C@H]1C[C@@H]2CC[C@H]3[C@H]4C[C@H]([N+]5(C)CCCCC5)[C@@H](OC(C)=O)[C@@]4(C)CC[C@@H]3[C@@]2(C)C[C@H]1N1CCCCC1 | inactive |
| Cc1ccc(/C=N/NC(=O)c2ccccc2Oc2ccccc2)o1 | inactive |
| COc1cc(Nc2ncc(F)c(Nc3ccc4c(n3)N(COP(=O)(O)O)C(=O)C(C)(C)O4)n2)cc(OC)c1OC | inactive |
| C=C1C(=O)O[C@H]2[C@@H]1CCC(C)=CCC[C@@]1(C)O[C@@H]21 | 2.35 µM (active) |
| O=c1cc(-c2ccccc2)oc2cc(O)cc(O)c12 | 23.5 µM (active) |
| C[C@@H](NCc1cc2ccccc2[nH]1)c1cccc2ccccc12 | inactive |
| CCC1(C)CC(=O)NC1=O (stereo not given) | inactive |
| O=C1c2cccc(O)c2C(=O)c2c(O)cc(CO)cc21 | inactive |
| C[C@H](NC(=O)Cc1cc(F)cc(F)c1)C(=O)N[C@H](C(=O)OC(C)(C)C)c1ccccc1 | inactive |
| CS(=O)(=O)c1ccc(C2=C(c3ccccc3)C(=O)OC2)cc1 | inactive |
| CN1C(C(=O)Nc2ccccn2)=C(O)c2sccc2S1(=O)=O | inactive |
| COc1ccc(-c2coc3cc(O)cc(O)c3c2=O)cc1 | inactive |
| Nc1[nH]c(=O)ncc1F | inactive |
| Cc1cn(CCN2CCN(c3ccccc3-c3cc(C#N)cc(C(=O)NCCCN4CCCC4)c3)CC2)c2ccccc12 | 7.41 µM (active) |
| c1ccc2c(Oc3nc(Nc4ccc(N5CCOCC5)cc4)c4ncn(C5CCCCC5)c4n3)cccc2c1 | inactive |
| Cc1ccc(C(C)(O)c2nc3ccccc3s2)c(C)c1 (stereo not given) | 18.7 µM (active) |
| Cn1cc(-c2ccc3nnc(Sc4ccc5ncccc5c4)n3n2)cn1 | inactive |
| Cc1ccc([N+](=O)[O-])cc1S(=O)(=O)N(C)N=Cc1cnc2ccc(Br)cn12 | 0.132 µM (active) |

| SMILES | Potency |
| --- | --- |
| CC(C)=CC[C@@H](O)C1=CC(=O)c2c(O)ccc(O)c2C1=O | 13.2 µM (active) |
| C=CC(=O)Nc1ccc2ncnc(Nc3ccc(OCc4cccc(F)c4)c(Cl)c3)c2c1 | 7.43 µM (active) |
| NC(=O)Cc1cccc(C(=O)c2ccccc2)c1N | inactive |
| O=C(C=Cc1cccc(S(=O)(=O)Nc2ccccc2)c1)NO | 6.05 µM (active) |
| CNC1CCCN(c2c(F)cc3c(=O)c(C(=O)O)cn(C4CC4)c3c2OC)C1 (stereo not given) | inactive |
| O=C1c2ccccc2-[n+]2ccc3c([nH]c4ccccc43)c21 | 9.35 µM (active) |
| C[C@@H]1[C@H](C)CC[C@]2(C(=O)O)CC[C@]3(C)C(=CC[C@@H]4[C@@]5(C)C[C@@H](O)[C@H](O)[C@@](C)(CO)[C@H]5CC[C@]43C)[C@@H]12 | inactive |
| OCCN1CCN(CCCN2c3ccccc3Sc3ccc(C(F)(F)F)cc32)CC1 | 14.8 µM (active) |
| CC(S)C(=O)NCC(=O)O (stereo not given) | inactive |
| CN(C)c1cccc(-c2c3c(=O)n(-c4ccccc4Cl)[nH]c3cc(=O)n2C)c1 | 1.17 µM (active) |
| C=C1CCC2[C@](C)(CO)C(O)CC[C@]2(C)C1CC=C1C(=O)OCC1O (stereo not given in full) | inactive |
| CC(=O)[C@H]1CC[C@H]2[C@@H]3CC=C4C[C@@H](O)CC[C@]4(C)[C@H]3CC[C@]12C | inactive |
| O=C1C[C@@H](c2ccc(O)cc2)Oc2cc(O)cc(O)c21 | inactive |
| CCC[C@@H](NC(=O)[C@@H]1[C@H]2CCC[C@@H]2CN1C(=O)[C@@H](NC(=O)[C@@H](NC(=O)c1cnccn1)C1CCCCC1)C(C)(C)C)C(=O)C(=O)NC1CC1 | inactive |
| N=C1SC(=Cc2ccc(-c3ccc4c(c3)C(=O)NC4=O)o2)C(=O)N1c1ccc(Br)cc1 | inactive |
| Clc1ccc2c(c1)C(N1CCNCC1)=Nc1ccccc1O2 | inactive |
| C#C[C@]1(O)CC[C@H]2[C@H]3CCc4cc(OC)ccc4[C@H]3CC[C@@]21C | inactive |
| Cc1nc(NC(=O)N2CCC[C@@H]2C(N)=O)sc1-c1ccnc(C(C)(C)C(F)(F)F)c1 | 5.9 µM (active) |
| O=C1C(Cl)=C(NCCN2CCOCC2)C(=O)c2ncccc21 | 20.9 µM (active) |
| c1ccc2c(CCNc3ccc(Nc4ccncc4)cc3)c[nH]c2c1 | 20.9 µM (active) |

— PubChem BioAssay (NCATS)
